Results taken from the supplement of paper PMC9694430.

test system: LOC_OS01G14860-cb001; assay: thermal shift delta Tm vs DMSO control; higher = stronger stabilization (binding); settings: 12.5 µM; protein concentration 2 µM
How it was run: (§1)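 Heating from 25°C to 95°C at 0.05°C/s, fluorescence was recorded for 19.5 μl wells of 2 μM E. coli-expressed, purified rice kinase domain in 100 mM potassium phosphate pH 7.5, 150 mM NaCl, 10% glycerol and 5 × SYPRO Orange with compound in DMSO. Boltzmann fits gave melting temperatures for this differential scanning fluorimetry assay. The shift reported is the mean of three replicates against the DMSO-only protein.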
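Note: purified Escherichia coli-expressed rice kinase domain construct.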

| Compound | thermal shift delta Tm [°C] |
| --- | --- |
| CCn1c(=O)c(-c2ccc(-c3cncs3)cc2Cl)cc2cnc(Nc3ccc(N4CCN(C)CC4)cc3)nc21 | 0.12 |
| Cc1ccc(CNc2ncnc3ccc(-c4ccc(CO)o4)cc23)o1 | 0.56 |
| COc1ccc(C(=O)Nc2sc3c(c2C(N)=O)CCCC3)cc1OC | 0.19 |
| COc1cc2c(Oc3ccc4[nH]c(C)cc4c3F)ncnc2cc1OCCCN1CCCC1 [Cediranib (AZD2171)] | 0.26 |
| CNC(=O)c1cccc(-c2ccc3c(N4CCOC[C@@H]4C)nc(N4CCOC[C@@H]4C)nc3n2)c1 [Vistusertib (AZD2014)] | -0.13 |
| Cc1ccc(C(=O)Nc2ccc(CN3CCN(C)CC3)c(C(F)(F)F)c2)cc1C#Cc1cnc2[nH]ncc2c1 [GZD824 Dimesylate] | 6.49 |
| Cc1ccccc1-n1c(Cn2nc(-c3cccc(O)c3)c3c(N)ncnc32)nc2cccc(C)c2c1=O | -0.04 |
| Cc1nc(Nc2cnn(C3CCNCC3)c2)nc2c1N(C)C(=O)c1cc3ccccc3cc1N2C | -0.18 |
| O=C1NCCc2[nH]c(-c3ccncc3)cc21 | 5.61 |
| Cc1nc2c(-c3cnc(N)nc3)nc(N3CCOCC3)nc2n1C(C)C | -0.18 |
| O=C(Nc1nc2cccc(-c3ccc(CN4CCS(=O)(=O)CC4)cc3)n2n1)C1CC1 [Filgotinib (GLPG0634)] | 0.5 |
| Fc1ccc2[nH]ccc2c1-c1nc(N2CCOCC2)c2sc(CN3CCN(CC4CC4)CC3)cc2n1 | 0.37 |
| CCOC(=O)c1cnc2ccc(-c3cncc(NS(=O)(=O)c4ccccc4)c3)cn12 | 0.13 |
| CCOc1cn(-c2ccc(F)cc2C)nc1C(=O)Nc1ccc(Oc2ccnc3cc(OC)c(OC)cc23)c(F)c1 | 0.5 |
| COc1ncc(-c2ccc3nccc(-c4ccnnc4)c3c2)cc1NS(=O)(=O)c1ccc(F)cc1F | 1.9 |
| C=CC(=O)Nc1ccc(CN2C(=O)N(c3cc(OC)cc(OC)c3)Cc3cnc(Nc4ccc(N5CCN(C)CC5)cc4)nc32)cc1 | 0.97 |
| COc1ccc(S(=O)(=O)N(C(C)=O)c2ccccc2/C=C/c2cc[n+]([O-])cc2)cc1 | 0.58 |
| CNC(=O)c1ccccc1Nc1nc(Nc2ccc(N3CCOCC3)cc2OC)ncc1Cl | 0.28 |
| O=C(O)c1ccc2c(c1)nc(Nc1cccc(Cl)c1)c1ccncc12 [Silmitasertib (CX-4945)] | 2.7 |

| Compound | thermal shift delta Tm [°C] |
| --- | --- |
| N#Cc1ccc2[nH]c(O)c(-c3ccc(CN4CCOCC4)cn3)c2c1 | 6.12 |
| CN1CCC(COc2cnc(-c3cccc(Cn4nc(-c5cccc(C#N)c5)ccc4=O)c3)nc2)CC1 | 0.03 |
| C[C@@H]1CN(CC(=O)Nc2ccc3c(c2)Cc2cccc(-c4cc(=O)cc(N5CCOCC5)o4)c2S3)C[C@H](C)O1 | 1.89 |
| COc1cc(N2CCN(C)CC2)ccc1Nc1nccc(-c2cn(C)c3cnccc23)n1 | 0.92 |
| COc1ccc(S(=O)(=O)N(CCO)c2ccccc2CN(C)C/C=C/c2ccc(Cl)cc2)cc1 [KN-93 Phosphate] | 0.51 |
| COc1cc2ncnc(Nc3cccc(Cl)c3)c2cc1OC [AG-1478 (Tyrphostin AG-1478)] | 0.56 |
| C=C[C@@](C)(/C=C/c1ccc(O)cc1)CCC=C(C)C [Bakuchiol] | 0.91 |
| Cc1nc2ccc(-n3ncc(C(=O)c4cc5ccccc5[nH]4)c3N)cc2[nH]1 | 0.41 |
| CC(C)NC(=O)C1CCC(n2c(NC(=O)c3ccc(F)cc3)nc3ccc(CN4CCC(C(C)(C)O)CC4)cc32)CC1 (centres undefined) [Belizatinib (TSR-011)] | 0.58 |
| CN(C[C@@H]1COCCO1)S(=O)(=O)Nc1ccc2ccc3ncc(-c4cnn(C)c4)cc3c(=O)c2c1 | 0.52 |
| Cn1cc(/C=C2\C(=O)Nc3cccnc32)c2ccccc21 | 0.68 |
| COc1cc(OC)c(C=C2C(=O)Nc3ccccc32)c(OC)c1 | 0.32 |
| COc1ccc(/C=C/C(=O)C2(C(=O)/C=C/c3ccc(OC)c(OC)c3)CCCCC2)cc1OC | 0.18 |
| N#C/C(=C(/N)Sc1ccc(N)cc1)c1ccccc1C(F)(F)F | 0.5 |
| CNC(=O)CN1CCC(Oc2cc3c(Nc4cccc(Cl)c4F)ncnc3cc2OC)CC1 [Sapitinib (AZD8931)] | 0.2 |
| CCS(=O)(=O)N1CCN(c2ccc(Nc3ncc(C(N)=O)c(NC4CC4)n3)cc2)CC1 | 3.61 |
| O=C1NC(=O)C(=Cc2ccc(-c3ccc(F)cc3)o2)S1 (stereo in doubt) | 0.85 |
| C[C@@H](N)c1ccc(C(=O)Nc2ccnc3[nH]ccc23)cc1 | 1.44 |

test system: LOC_OS01G21960-cb002; assay: as above; settings: 12.5 µM; protein concentration 2 µM
How it was run: as §1

| Compound | thermal shift delta Tm [°C] |
| --- | --- |
| CCn1c(=O)c(-c2ccc(-c3cncs3)cc2Cl)cc2cnc(Nc3ccc(N4CCN(C)CC4)cc3)nc21 | 0.22 |
| Cc1ccc(CNc2ncnc3ccc(-c4ccc(CO)o4)cc23)o1 | 0.93 |
| COc1ccc(C(=O)Nc2sc3c(c2C(N)=O)CCCC3)cc1OC | 0.49 |
| COc1cc2c(Oc3ccc4[nH]c(C)cc4c3F)ncnc2cc1OCCCN1CCCC1 [Cediranib (AZD2171)] | 0.39 |
| CNC(=O)c1cccc(-c2ccc3c(N4CCOC[C@@H]4C)nc(N4CCOC[C@@H]4C)nc3n2)c1 [Vistusertib (AZD2014)] | 0.23 |
| Cc1ccc(C(=O)Nc2ccc(CN3CCN(C)CC3)c(C(F)(F)F)c2)cc1C#Cc1cnc2[nH]ncc2c1 [GZD824 Dimesylate] | 1.24 |
| Cc1ccccc1-n1c(Cn2nc(-c3cccc(O)c3)c3c(N)ncnc32)nc2cccc(C)c2c1=O | 0.03 |
| Cc1nc(Nc2cnn(C3CCNCC3)c2)nc2c1N(C)C(=O)c1cc3ccccc3cc1N2C | 0.66 |
| O=C1NCCc2[nH]c(-c3ccncc3)cc21 | 2.12 |
| Cc1nc2c(-c3cnc(N)nc3)nc(N3CCOCC3)nc2n1C(C)C | 0.83 |
| O=C(Nc1nc2cccc(-c3ccc(CN4CCS(=O)(=O)CC4)cc3)n2n1)C1CC1 [Filgotinib (GLPG0634)] | 0.89 |
| Fc1ccc2[nH]ccc2c1-c1nc(N2CCOCC2)c2sc(CN3CCN(CC4CC4)CC3)cc2n1 | -0.01 |
| CCOC(=O)c1cnc2ccc(-c3cncc(NS(=O)(=O)c4ccccc4)c3)cn12 | 1.06 |
| CCOc1cn(-c2ccc(F)cc2C)nc1C(=O)Nc1ccc(Oc2ccnc3cc(OC)c(OC)cc23)c(F)c1 | -0.29 |
| COc1ncc(-c2ccc3nccc(-c4ccnnc4)c3c2)cc1NS(=O)(=O)c1ccc(F)cc1F | 1.2 |
| C=CC(=O)Nc1ccc(CN2C(=O)N(c3cc(OC)cc(OC)c3)Cc3cnc(Nc4ccc(N5CCN(C)CC5)cc4)nc32)cc1 | 1.74 |
| COc1ccc(S(=O)(=O)N(C(C)=O)c2ccccc2/C=C/c2cc[n+]([O-])cc2)cc1 | 0.67 |
| CNC(=O)c1ccccc1Nc1nc(Nc2ccc(N3CCOCC3)cc2OC)ncc1Cl | 0.37 |
| O=C(O)c1ccc2c(c1)nc(Nc1cccc(Cl)c1)c1ccncc12 [Silmitasertib (CX-4945)] | 2.28 |

| Compound | thermal shift delta Tm [°C] |
| --- | --- |
| N#Cc1ccc2[nH]c(O)c(-c3ccc(CN4CCOCC4)cn3)c2c1 | 0.79 |
| CN1CCC(COc2cnc(-c3cccc(Cn4nc(-c5cccc(C#N)c5)ccc4=O)c3)nc2)CC1 | 0.05 |
| C[C@@H]1CN(CC(=O)Nc2ccc3c(c2)Cc2cccc(-c4cc(=O)cc(N5CCOCC5)o4)c2S3)C[C@H](C)O1 | 0.63 |
| COc1cc(N2CCN(C)CC2)ccc1Nc1nccc(-c2cn(C)c3cnccc23)n1 | 1.48 |
| COc1ccc(S(=O)(=O)N(CCO)c2ccccc2CN(C)C/C=C/c2ccc(Cl)cc2)cc1 [KN-93 Phosphate] | 0.96 |
| COc1cc2ncnc(Nc3cccc(Cl)c3)c2cc1OC [AG-1478 (Tyrphostin AG-1478)] | 0.99 |
| C=C[C@@](C)(/C=C/c1ccc(O)cc1)CCC=C(C)C [Bakuchiol] | 0.52 |
| Cc1nc2ccc(-n3ncc(C(=O)c4cc5ccccc5[nH]4)c3N)cc2[nH]1 | -0.17 |
| CC(C)NC(=O)C1CCC(n2c(NC(=O)c3ccc(F)cc3)nc3ccc(CN4CCC(C(C)(C)O)CC4)cc32)CC1 (centres undefined) [Belizatinib (TSR-011)] | 1.84 |
| CN(C[C@@H]1COCCO1)S(=O)(=O)Nc1ccc2ccc3ncc(-c4cnn(C)c4)cc3c(=O)c2c1 | 1.85 |
| Cn1cc(/C=C2\C(=O)Nc3cccnc32)c2ccccc21 | 1.44 |
| COc1cc(OC)c(C=C2C(=O)Nc3ccccc32)c(OC)c1 | 0.88 |
| COc1ccc(/C=C/C(=O)C2(C(=O)/C=C/c3ccc(OC)c(OC)c3)CCCCC2)cc1OC | 0.55 |
| N#C/C(=C(/N)Sc1ccc(N)cc1)c1ccccc1C(F)(F)F | 0.38 |
| CNC(=O)CN1CCC(Oc2cc3c(Nc4cccc(Cl)c4F)ncnc3cc2OC)CC1 [Sapitinib (AZD8931)] | 0.31 |
| CCS(=O)(=O)N1CCN(c2ccc(Nc3ncc(C(N)=O)c(NC4CC4)n3)cc2)CC1 | 2.53 |
| O=C1NC(=O)C(=Cc2ccc(-c3ccc(F)cc3)o2)S1 (stereo in doubt) | 1.54 |
| C[C@@H](N)c1ccc(C(=O)Nc2ccnc3[nH]ccc23)cc1 | 1.78 |
